Bioassay records from PubChem.
Hits are enriched below; roughly 8% of the tested compounds scored in any of these assays.
MCF10A rereplic: A quantitative high throughput screen for small molecules that induce DNA re-replication in MCF 10a normal breast cells. 350,000 tested, 2.9% active. MCF 10A DNA re-replication, Hoechst nuclear intensity, 48 h. AID 624296, 2012. Potency, µM (series often up to 46.1 µM), for inactives: at the highest dose activity, positive = re-replication, actives largely listed as activators; note: % of control where 0% means no effect; nearly all actives have a fitted effect of over 50% in size
SW480 rerep: A quantitative high throughput screen for small molecules that induce DNA re-replication in SW480 colon adenocarcinoma cells. 340,000 tested, 1.8% active. Potency, µM (series often up to 46.1 µM), for the others: at the top dose re-replication activation, usual class: activators. SW480 DNA re-replication, Hoechst DNA content imaging, 48 h; note: % of control where 0% means no effect; nearly all actives have a fitted effect of over 55% in size
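Quantitative HTS format with DMSO vehicle controls; 48 hr drug incubation at 37 C, then 40 min Hoechst staining and scanning imager measurement at 405 nm excitation.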
KB-V1 cytotox: qHTS assay for MDR1-selective chemotherapeutics: Primary screen using the drug-selected MDR subline cells KB-V1. KB-V1 MDR cells viability, CellTiter-Glo, 72 h. Potency, µM (doses to about 46.1 µM), most hits filed as cytotoxic. 400,000 tested, 3.4% active. AID 1347076, 2019; note: % is set by controls: 0 for no effect and ±100 for the full control effect; nearly all actives have a fitted effect of over 60% in size
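Readout: CellTiter-Glo luminescence, 10 min after addition. Cells: KB-V1 MDR subline, 72 h at 37 degrees C with compound. Analysis: corrected, normalized data fitted to concentration-effect curves.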
KB-3-1 cytotox: qHTS assay for MDR1-selective chemotherapeutics: Primary screen using the parental adenocarcinoma cell KB-3-1 | AID 1347075, 2019 | 400,000 tested, 1.4% active | Potency, µM (titrated, usually from 46.1 µM), hits mostly cytotoxic | KB-3-1 viability, CellTiter-Glo ATP luminescence, 72 h; note: % is set by controls: 0 for no effect and ±100 for the full control effect; nearly all actives have a fitted effect of over 60% in size
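KB-3-1 parental drug-naive adenocarcinoma cells in DMEM/10% FBS, incubated 72 h at 37 C with pin-transferred compounds across a concentration series. Viability by CellTiter-Glo luminescence; concentration-response curves fitted after normalization.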
HT1080 IDH1KD tx: qHTS for induction of synthetic lethality in tumor cells producing 2HG: qHTS for the HT-1080-IDH1KD cell line. HT-1080 IDH1 knockdown viability, ATP luminescence, 48 h. Potency, µM (doses to about 46.1 µM), for inactives: top-dose activity, negative = toxicity, actives largely listed as cytotoxic. 360,000 tested, 2% active;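 note: 0% = DMSO wells and -100% = cell-free medium wells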
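Cytotoxicity counter-line: IDH1KD HT-1080, 48 h, CellTiter-Glo. Curves classed by r2, magnitude and activity.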
HT1080-NT tox: qHTS for induction of synthetic lethality in tumor cells producing 2HG: qHTS for the HT-1080-NT fibrosarcoma cell line | HT-1080-NT fibrosarcoma viability, CellTiter-Glo ATP luminescence, 48 h | Potency, µM (series often up to 46.1 µM), for inactives: at the highest dose activity, negative = less viability, actives largely listed as cytotoxic | 360,000 tested, 1.6% active | AID 686970, 2013;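 note: NT is the 2HG producing partner of a matched IDH1 knockdown line; 0% = DMSO-treated cells and -100% = media-only wells without cells; nearly all actives have a fitted effect of over 55% in size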
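Toxicity toward the 2HG-producing NT line was scored as %Activity, normalised to DMSO and no-cell wells, from CellTiter-Glo luminescence after 48 hours' treatment.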
* hit, by the source's call; i = inactive; ? = inconclusive; nt = no result shown; [ ] = remark or other dose. Calls come from the whole dose curve; as a rule, active = well fitted curve in the direction sought with a large enough effect; inconclusive = small, poorly fitted or top-dose-only effect, or another doubt; inactive = no such curve, though single readings can be large; an effect the other way counts as inactive or inconclusive. Potency is the fitted concentration of half-maximal effect.

SMILES	MCF10A rereplic	SW480 rerep	KB-V1 cytotox	KB-3-1 cytotox	HT1080 IDH1KD tx	HT1080-NT tox
Cc1ccccc1C(=O)Nc1nnc(S(=O)(=O)N(C)Cc2ccc(Cl)cc2)s1	nt	nt	i	i	nt	nt
O=C(Nc1ccc(S(=O)(=O)N2CCCC2)cc1)c1cc(=O)c2ccccc2o1	-2%	-10%	i	i	17%	29%
COc1ccc(OC)c(NC(=O)CCNS(=O)(=O)c2ccc3c(c2)CC(C)N3C(C)=O)c1 (stereo not given)	nt	nt	i	i	3%	7%
COc1ccc(NC(=O)CC(c2ccc(F)cc2)c2ccc(OC(C)C)cc2)cc1 (stereo not given)	18µM*	3%	?	i	-19%	-13%
CC(C)OC(=O)n1c(=S)oc2ccccc21	4.6µM*	?	i	i	-1%	-4%
Nc1ccc(N(c2ccccc2)c2ccc(N)cc2)cc1	14%	?	?	?	21µM*	16µM*
CCCC[C@H](O)c1ccccc1	3%	0%	nt	nt	nt	nt
Cn1c(=O)c2c(nc(Br)n2Cc2ccc3ccccc3c2)n(C)c1=O	?	0%	2.6µM*	7.3µM*	-28%	?
CCC(C)C(NC(=O)[C@@H](NC(=O)c1ccccc1F)C(C)C)C(=O)OC (stereo not given in full)	0%	-5%	i	i	-1%	3%
COc1cc(C2c3cc4c(cc3C(OC3OC5COC(c6cccs6)OC5C(O)C3O)C3COC(=O)C23)OCO4)cc(OC)c1O (stereo not given)	?	?	i	4.1µM*	?	?
COc1cc(OCc2ccccc2)c(C(=O)/C=C/c2ccc3c(c2)OCO3)c(OC)c1OC	15µM*	?	?	?	?	-30%
Cc1cc2oc(C(=O)N(Cc3ccccc3F)C3CCS(=O)(=O)C3)c(C)c2cc1Cl (stereo not given)	nt	nt	i	i	nt	nt
COc1ccccc1NS(=O)(=O)c1cc([N+](=O)[O-])ccc1N/N=C/c1c(C)[nH]c2ccccc12	?	12%	i	i	-14%	-25%
CC1=CN2C(=N)/C(=C\c3cn(CCCOc4ccccc4)c4ccccc34)C(=O)N=C2S1	3.7µM*	nt	?	i	?	?
COc1ccc(C=C(C(C)=O)C(=O)c2ccccc2)cc1	nt	nt	i	i	23µM*	23µM*
CC(=O)C1=C(C)NC(SCC(=O)c2ccc(Cl)cc2)=C(C#N)C1CC(C)C (stereo not given)	?	6%	21µM*	i	6%	21%
CCOc1ccc(N(CC(=O)NCc2ccc(C)cc2)S(=O)(=O)c2c(C)noc2C)cc1	nt	nt	i	i	nt	nt
CCOC(=O)Cc1c(C)nc2cc(-c3ccc(C(C)(C)C)cc3)[nH]n2c1=O	-19%	?	i	i	1.3µM*	?
O=C(COc1ccc(F)cc1Cl)N(Cc1nnc(-c2ccccc2Cl)o1)C1CC1	5%	2%	?	i	-5%	1%
CCC(C(=O)Nc1nccs1)c1ccccc1 (stereo not given)	0%	-3%	i	i	1%	2%
CCOc1ccc(-c2nc(N)ncc2Oc2ccccc2Br)c(O)c1	?	26%	i	i	23µM*	?
CCCc1c(-c2cccc(Cl)c2)ncn1Cc1cccc(-c2ccccc2)c1	nt	nt	21µM*	?	23µM*	?
O=[N+]([O-])c1cc(F)c2cccnc2c1O	?	?	i	?	?	-26%
Cc1ccc(N[S+](=O)([O-])c2cc3c(cc2CCc2ccccc2)NC(=O)CO3)cc1C	nt	nt	i	i	nt	nt
CCOC(=O)NC(=O)/C(C#N)=N\Nc1ccc(Cl)cc1	-2%	2%	i	i	1%	-1%
SMILES	MCF10A rereplic	SW480 rerep	KB-V1 cytotox	KB-3-1 cytotox	HT1080 IDH1KD tx	HT1080-NT tox
Nc1c(Cl)c(Cl)nc(C(=O)OCC(=O)NCc2ccccc2)c1Cl	0%	-4%	i	i	0%	16%
CC(C)Oc1ccc(C(=O)Nc2nc3c(s2)CC(C(C)(C)C)CC3)cc1 (stereo not given)	nt	nt	i	i	nt	nt
O=C(CSc1ccc(Cl)cc1)N1CCC(c2nc3ccccc3s2)CC1	?	-4%	10µM*	?	-7%[9.24 µM]	?
COc1cc(-c2nc(C(=O)NCC3CCCO3)cc3c2[nH]c2ccccc23)cc(OC)c1OC (stereo not given)	?	-3%	?	i	?	?
CCOC(=O)Cc1c(C)nc2c(C#N)c[nH]n2c1=O	1%	-1%	?	i	2%	13%
Cc1cc(N2CCN(C)CC2)ccc1NC(=O)c1c2c(nc3ccccc13)CCN(Cc1ccccc1)C2	24%	?	?	i	4.6µM*	5.8µM*
CCOc1ccc(C(=O)Nc2cc(C)ccn2)cc1	?	-107%	13µM*	?	12µM*	?
O=C(NCc1csc(-c2cccs2)n1)c1cccc(Cl)c1	-7%	?	?	i	-4%	0%
Cc1onc(-c2c(F)cccc2Cl)c1C(=O)OCC(=O)NC(N)=O	0%	-1%	?	?	-11%	-16%
c1csc(-c2noc(COc3ccc4c(c3)CCCC4)n2)c1	15µM*	7%	i	i	1%	-5%
CCCCC(CC)C(=O)Nc1ncc([N+](=O)[O-])s1 (stereo not given)	?	-3%	?	?	18µM*	?
O=C1C=CC(=O)N1CCCCCCCCCCN1C(=O)C=CC1=O	?	6.5µM*	i	?	?	?
CC(=O)N/C(=C/c1ccccc1)c1ccncc1	nt	nt	i	i	nt	nt
Cc1cc(C)c(C(N)=O)c(SCC(=O)c2cc(C)n(-c3cc(C)on3)c2C)n1	21µM*	?	?	i	-5%	-2%
COc1cccc(C2=CC(c3cccc(OC)c3OC)n3nnnc3N2)c1 (stereo not given)	8.9µM*	1%[9.22 µM]	?	i	16µM*	?
Cc1nnsc1C(=O)NNc1c(Cl)cccc1Cl	8%	-11%	i	i	-7%	?
N#Cc1ccc(OCC(O)CN2CCN(c3ncc(C(F)(F)F)cc3Cl)CC2)cc1 (stereo not given)	?	25%	7.3µM*	15µM*	?	?
